# Laboratory results as given in PubChem BioAssay AID1962 (The Scripps Research Institute Molecular Screening Center, 2009).
# Hit rate of the full screen: of about 300,000 compounds, about 2,500 (0.83%) were called active.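 Rule for the calls: active = inhibition above the mean of all tested compounds plus 3 SD, set per screening campaign (cut at about 24% in these data); inactive = the rest.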 The sample as a whole holds a higher share of actives than the screen did.
# System: tRNA 2'-phosphotransferase TPT1 (Candida albicans SC5314)
# Assay: Candida albicans TPT1 enzyme inhibitors, primary screen, biochemical, fluorescence polarization (AID 1962);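 note: plate controls were DMSO alone for no effect and ferristatin control at 100 nM for full effect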
# Conditions: recombinant caTPT1, FP RNA substrate dephosphorylation; at 5 µM; active compounds read high
row,SMILES,inhibition
1,C=CCn1c(SCc2cccc(F)c2)nc2cc(C(=O)N3CCC(C(N)=O)CC3)ccc2c1=O,-3.32% (inactive)
2,COc1ccc2ccccc2c1CNc1nnnn1C,-1.06% (inactive)
3,C#CCOc1ccc(/C=C2/C(=O)NN(c3ccccc3)C2=O)cc1OC,0.28% (inactive)
4,Nc1ccc(C(=O)Nc2ccccc2N)cc1,-2.37% (inactive)
5,CC(C)(C)C(=O)Nc1ccc(C(=O)N/N=C/c2ccccc2OC(=O)c2ccc(Cl)cc2Cl)cc1,-2.72% (inactive)
6,NC1=NC(=O)C(Cc2cccc(Cl)c2)S1 (stereo not given),-2.15% (inactive)
7,CC(=O)N/C(=C/c1ccc(Cl)cc1)C(=O)NCCc1c[nH]c2ccccc12,-3.35% (inactive)
8,CC1CCC(CN2CCN=C2N(C)C)CC1 (stereo not given),-1.25% (inactive)
9,Cc1ccc(S(=O)(=O)N2CCN=C2SCc2c(F)cccc2Cl)cc1,-3.87% (inactive)
10,CCc1ccnc(NS(=O)(=O)c2ccc3c(c2)OCCO3)c1,-1.71% (inactive)
11,O=C(CC12CC3CC(CC(C3)C1)C2)Nc1ccc2c(c1)COC2=O,-3.75% (inactive)
12,COc1ccccc1C1CC(=O)n2c(nc(-c3ccccc3)c2-c2ccccc2)S1 (stereo not given),-2.44% (inactive)
13,O=C(NCCS(=O)(=O)N1CCN(c2ccc(F)cc2)CC1)c1ccc2c(c1)OCO2,-1.22% (inactive)
14,O=C1Nc2ccccc2/C1=C/c1ccnc2ccccc12,-1.13% (inactive)
15,O=C(NNc1c2ccccc2nc2ccccc12)c1cc2ccccc2cc1O,25.8% (active)
16,CC(=O)N1CCN(C(=O)c2cc(-c3ccc(C)o3)nc3ccccc23)CC1,-4.79% (inactive)
17,Cc1cc(C)nc(NNC2=CC(=O)CC(C)(C)C2)n1,-0.26% (inactive)
18,CCC1CCCCN1C(=S)Nc1ccc(C(C)=O)cc1 (stereo not given),-0.24% (inactive)
19,N#C/C=C(/c1ccc(F)cc1)N1CCOCC1,-0.18% (inactive)
20,Cc1cc(/C=N/Nc2ccc([N+](=O)[O-])cn2)c(C)n1-c1cccc(C(=O)O)c1,43% (active)

row,SMILES,inhibition
1,OCC[C@H]1C[C@H](O)[C@@H](O)[C@]2(CCc3ccccc3O2)O1,-0.81% (inactive)
2,COc1ccc(/C=N/NC(=O)c2cc(-c3cccc(C)c3)nc3ccccc23)cc1O,-4.75% (inactive)
3,O=C(CNC(=O)C1COc2ccccc2O1)N/N=C/c1cc(Br)c(O)c(Br)c1 (stereo not given),2.18% (inactive)
4,O=C(Nc1ccccc1N1CCCC1)c1ccc(F)c(S(=O)(=O)N2CCOCC2)c1,0.87% (inactive)
5,COc1ccc2c(c1)[C@H]1[C@H](CO2)[C@H](c2ccccc2)[C@]2(C)C(=O)Nc3cc(F)c(F)cc3C(=O)N12,-1.54% (inactive)
6,C#CCOCCOCCOCCNc1nc(N2CCN(C(=O)CCCCCCCCCCNC(=O)Cn3cc(CCCCCN)nn3)CC2)nc(N2CCN(C(=O)CCCCCCCCCCNC(=O)[C@H](CO)n3cc(CCCSC)nn3)CC2)n1,-0.6% (inactive)
7,O=C(c1c(F)cccc1Cl)N1CCN(c2ccccn2)CC1,0.41% (inactive)
8,CCOc1ccc(/C=C2\SC(=S)N(NC(=O)c3ccncc3)C2=O)cc1OC,33.7% (active)
9,CCc1ccc(Nc2n[n+](-c3ccccc3)c(-c3cccc(Cl)c3Cl)s2)cc1,-1.82% (inactive)
10,CNC(=S)NNC(=O)c1oc2nc(-c3ccccc3)cc(-c3ccco3)c2c1N,5.89% (inactive)
11,Cc1cccc(N2CCN(C(=O)COCc3cc(-c4ccc5c(c4)OCO5)on3)CC2)c1C,-0.74% (inactive)
12,CCN(CC)CCNc1nc(-c2ccc(OC(F)F)cc2)c(C)s1,-0.49% (inactive)
13,CC[n+]1cc(C)ccc1/C=C/c1ccc(N(C)C)cc1,29.6% (active)
14,O=[N+]([O-])c1ccc(N/N=C/c2ccccc2)cc1,28.2% (active)
15,CN1C/C(=C/c2cccs2)C(=O)/C(=C\c2cccs2)C1,-2.84% (inactive)
16,C/[N+]([O-])=C\c1ccc([N+](=O)[O-])o1,-5.74% (inactive)
17,COC(=O)c1ccc(/C=N/N2C(C)CCCC2C)cc1 (stereo not given),0.75% (inactive)
18,O=C(O)CCC(=O)NCc1ccc(C(=O)O)cc1,-6.54% (inactive)
19,COCCNC(=O)/C(C#N)=C/c1nc(N(C)C)n(-c2ccc(F)cc2)c1Cl,1.88% (inactive)
20,CC(C)OCCCNc1nc2c(c(=O)n(Cc3ccccc3F)c(=O)n2C)n1C,2.3% (inactive)

row,SMILES,inhibition
1,CCOC(=O)/C(C#N)=C/c1ccc(OCC(=O)Nc2ccccc2)c(OC)c1,-2.78% (inactive)
2,CCC(C)Sc1nc(C)nc2c1c(=O)n(C)c(=O)n2C (stereo not given),-1.63% (inactive)
3,Cc1cc(C)c(/C=C2\C(=O)Nc3ccccc32)[nH]1,101% (active)
4,Cc1ccc(N2CCN(C(=O)c3cccs3)CC2)c(C)c1,-2.58% (inactive)
5,Cc1ccc(N=Cc2c(O)cc(C)oc2=O)c(C)c1,9.41% (inactive)
6,N#C/C(=C\c1ccc(N2CCOCC2)o1)C(=O)N1CCOCC1,153% (active)
7,COc1ccc(CCOC(=O)CNC(=O)c2ccc(Cl)cc2Cl)cc1,-0.14% (inactive)
8,COc1ccc(OCCCn2cccc2/C=C2/C(=N)N3OC(C)=CC3=NC2=O)cc1,0.42% (inactive)
9,Cc1ccc2[nH]c(=O)c(CN3CCCCC3)c(-c3ccccc3)c2c1,31.4% (active)
10,O=C(O)CCCN1C(=O)C2C3c4ccccc4C(c4ccccc43)[C@@H]2C1=O (stereo not given in full),2.01% (inactive)
11,CN1C(=O)/C(=C\c2ccc(-c3ccccc3)o2)SC1=S,47% (active)
12,Cc1cc(-c2ccc(S(=O)(=O)N3CCc4ccccc4C3)s2)on1,-0.99% (inactive)
13,CN1/C(=C\C(=O)c2oc3ccccc3c2N)C(C)(C)c2ccccc21,2.22% (inactive)
14,Cn1ccc(=NC=C(C#N)C#N)c2ccccc21,25.3% (active)
15,COC(=O)c1ccc(Sc2ccc(F)cc2)c(N)c1,1.95% (inactive)
16,Cc1ccc(S(=O)(=O)N(C)c2nc3ccccc3n3c(C(C)C)nnc23)cc1,49.9% (active)
17,CCOC(=O)c1c(NC(=S)NC)sc2c1CCCC2,-1.5% (inactive)
18,O=[N+]([O-])c1cccc(/C=N/Nc2ncc(Br)cn2)c1,0.84% (inactive)
19,CC[C@H]1CN2CCc3cc(OC)c(OC)cc3[C@@H]2C[C@@H]1C[C@H]1NCCc2cc(OC)c(OC)cc21,3.04% (inactive)
20,Cn1cccc1/C=C1\SC(=S)N(NC(=O)c2ccc(Cl)cc2)C1=O,84.1% (active)
